From the supplement of paper PMC3414501
Counter-ions that a name gives are not always drawn.

These molecules were tested on S. cerevisiae BY4741 (wild-type), vegetative growth in YPD (assay: growth sensitivity score (doubling time z-score vs DMSO controls); higher = slower growth, strongly negative scores also mark growth inhibition (complete suppression), active = hit call of the paper).
In short: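 Rich medium in microtiter plates was seeded with Saccharomyces cerevisiae strains BY4741 and AD1-9 at an OD600 of 0.065, and compounds were added as a 1:100 dilution of DMSO stock. A Tecan GENios reader recorded optical density every 15 min for 24 hours, with eight solvent-only wells in each experiment. Average doubling time was the time to reach a set generation point divided by generation number. The growth sensitivity score was the compound mean minus the solvent-only mean, divided by the solvent-only standard deviation.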

| SMILES | growth sensitivity score |
| --- | --- |
| CC[N+](C)(CC)CCOC(=O)C(O)(c1ccccc1)C1CCCCC1 (stereo not given) [Oxyphenonium bromide] (stock concentration (mM, diluted 1:100): 10) | 0.39 (inactive) |
| CCOC(=O)c1ncn2c1CN(C)C(=O)c1cc(F)ccc1-2 [Flumazenil] (stock concentration (mM, diluted 1:100): 10) | 1.4 (inactive) |
| Nc1nc2ccc(OC(F)(F)F)cc2s1 [Riluzole] (stock concentration (mM, diluted 1:100): 9.9) | 5.49 (active) |
| O=c1c(O[C@@H]2O[C@H](CO)[C@H](O)[C@H](O)[C@H]2O)c(-c2ccc(O)c(O)c2)oc2cc(O)cc(O)c12 [Hyperoside] (stock concentration (mM, diluted 1:100): 8.8) | -0.31 (inactive) |
| Cc1c(O)cccc1C(=O)N[C@@H](CSc1ccccc1)[C@H](O)CN1C[C@H]2CCCC[C@H]2C[C@H]1C(=O)NC(C)(C)C [Nelfinavir mesylate] (stock concentration (mM, diluted 1:100): 8.6) | 0.56 (inactive) |
